# Calls of active or inactive are those of the source.
# Assay: growth of efflux-deficient E. coli DRC39 – strain DRC39, OD650, 48 h, E. coli filamentation inducers, primary screen (AID 1179);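 also: screen aims at cell division blockers that make cells filament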
# Conditions: E. coli DRC39 delta-acrAB growth, higher = more signal, called active from +8 up or from −8 down
row,Compound,z-score
1,O=C1C[C@@](C(=O)O)(c2ccc([N+](=O)[O-])cc2)[C@@H](c2ccc(CO)cc2)N1CC12CC3CC(CC(C3)C1)C2,0.507 (inactive)
2,O=C1C[C@@](C(=O)NCc2ccccc2)(c2ccc([N+](=O)[O-])cc2)[C@@H](c2ccc(CO)cc2I)N1C1CCCCC1,-0.0118 (inactive)
3,COc1cccc(C[C@H]2C[C@@H](CO[Si](C(C)C)(C(C)C)C(C)C)N3C(=O)[C@]4(C(C)=O)O[C@]23[C@H]2C(=O)N(C)C(=O)[C@H]24)c1,-0.152 (inactive)
4,COCC(=C=CC[C@@H](O)c1ccccc1OCCO)C[C@@H](O)COCc1ccccc1,1.6 (inactive)
5,COC(=O)C(CC#Cc1ccc2c(c1)[C@]1(C(=O)N2)[C@H](C(=O)N2CCc3cc(OC)c(OC)cc3C2)[C@H]2C(=O)O[C@H](c3ccccc3)[C@H](c3ccccc3)N2[C@@H]1c1ccc(O)cc1)C(=O)OC,0.356 (inactive)
6,CN1C(=O)C2C=CC(C(O)COCc3ccccc3)N(Nc3ccccc3)C2C1=O (configuration not stated),0.0813 (inactive)
7,Cc1ccccc1C(O)C1C=CC2C(=O)N(Cc3ccccc3)C(=O)C2N1n1cnnc1 (configuration not stated),0.208 (inactive)

# Assay: viability profiling in RPMI8226 myeloma cells – cell-based, resazurin fluorescence, basal, 24 h, PK04 Diversity Set, profiling panel (AID 1180);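 also: RPMI8826 multiple myeloma cell line at 5000 cells per well; test concentration not given here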
# Conditions: higher = more signal
row,Compound,z-score
1,Cc1cc(C)c(C(O)C2C=CC3C(=O)N(c4ccccc4)C(=O)C3N2Nc2ccccc2)c(C)c1 (configuration not stated),-0.0598
2,O=C1O[C@H](c2ccccc2)[C@H](c2ccccc2)N2[C@H]1[C@@H](C(=O)N1CCN(c3ncccn3)CC1)[C@]1(C(=O)Nc3ccc(C#CCCO)cc31)[C@H]2c1ccc(OCCO)cc1,0.747
3,O=C1CSC(c2cccc([N+](=O)[O-])c2)N1c1ccccc1 (configuration not stated),0.407
4,COC(=O)C(CC#Cc1ccc2c(c1)[C@]1(C(=O)N2)[C@H](c2ccc(O)cc2)N2[C@H](c3ccccc3)[C@H](c3ccccc3)OC(=O)[C@H]2[C@@H]1C(=O)O)C(=O)OC,-0.0316
5,COCCCNC(=O)[C@@]1(Cc2ccccc2I)c2ccccc2C(=O)N(Cc2ccccc2Cl)[C@H]1c1ccc(CO)cc1,1.82
6,COC(=O)[C@]1(Cc2ccccc2CN=[N+]=[N-])N=C(c2ccc(OCCCO)cc2)O[C@@H]1c1ccccc1,-5.26
7,CN(C)CCCCCCNC(=O)[C@@H]1C[C@@H]2C(=O)NCC(=O)N2[C@@H]1c1ccc(O)cc1,-1.35
8,COC(=O)c1ccc(OC)c(/C=C\CC(CCc2ccccc2)OC(=O)c2ccncc2)c1 (configuration not stated),1.24
9,CCOC(=O)C[C@H]1[C@H](OC(=O)Cc2ccc3c(c2)OCO3)[C@@H](NC(=O)c2ccccc2)c2cc(OCCCO)ccc2N1C(=O)c1ccc2ccccc2n1,0.121
10,CCCNC(=O)[C@@]1(Sc2ccc(C)cc2)CC(=O)N(Cc2ccccc2)[C@@H]1c1ccc(CO)cc1I,-2.81
11,CC1(C)[C@@H]2CC(C(O)C3C=CC4C(=O)N(c5ccccc5)C(=O)C4N3Nc3ccccc3F)=C[C@@H]1C2 (some centres not stated),-1.19
12,COc1ccc(C#Cc2ccc3c(c2)[C@]2(C(=O)N3)[C@H](C(N)=O)[C@H]3C(=O)O[C@H](c4ccccc4)[C@H](c4ccccc4)N3[C@@H]2c2ccc(O)cc2)cc1,-6.43
13,COc1ccc([Si](C)(C)[C@@H]2[C@@H](CCO)O[C@]3(C(=O)N(Cc4ccc(N5C(=O)c6ccccc6Oc6ccccc65)cc4)c4ccccc43)[C@H]2C)cc1,-3.07
14,NC(=O)NCC#Cc1ccc2c(c1)[C@]1(C(=O)N2)[C@H](c2ccc(O)cc2)N2[C@H](c3ccccc3)[C@H](c3ccccc3)OC(=O)[C@H]2[C@@H]1C(=O)NC[C@H](O)c1ccccc1,0.82
15,CO[C@H]1O[C@H](CO)[C@@H](OC(=O)c2ccc(Br)cc2)[C@@H]2OC(=O)[C@H](Cc3cccc(Br)c3)C/C=C/C[C@@H](Cc3cccc(Br)c3)C(=O)O[C@@H]12,-1.47
16,CO[C@H]1O[C@H](CO)[C@@H](OC(=O)Nc2cccc(F)c2)[C@H](OC(=O)Nc2ccc3c(c2)OCO3)[C@H]1OC(=O)Nc1ccc2c(c1)OCO2,-1.89
17,CC(C)C[C@H]1NC(=O)[C@H](C)NC(=O)[C@@]23C(=O)N[C@@H](Cc4ccccc4)C2[C@H](C)[C@@]2(C)O[C@H]2C3/C=C/C/C=C\CNC1=O (some centres not stated),0.154
18,Cc1ccc(C(C)CC(O)C2C=CC3C(=O)N(Cc4ccccc4)C(=O)C3N2n2cnnc2)o1 (configuration not stated),-0.841

row,Compound,z-score
1,COCCCNC(=O)[C@@]1(Cc2ccccc2)COC(c2ccc(OCCCO)cc2)=N1,1.22
2,O=C1c2ccccc2[C@](Cc2ccccc2I)(C(=O)NC2CC2)[C@H](c2ccc(CO)cc2)N1Cc1ccccc1Cl,-0.506
3,CCOC(=O)C[C@H]1[C@H](OC(=O)Cc2ccc3c(c2)OCO3)[C@@H](NC(=O)c2ccccc2)c2cc(OCCCO)ccc2N1C(=O)c1ccccc1,-0.19
4,CCOC(=O)C1=CC[C@@H](c2ccc(N(CC)CC)cc2)N(S(=O)(=O)c2ccc(C)cc2)[C@H]1c1ccc([N+](=O)[O-])cc1,-1.06
5,COC(=O)C(CC#Cc1ccc2c(c1)[C@]1(C(=O)N2)[C@H](C(=O)N2CCc3cc(OC)c(OC)cc3C2)[C@H]2C(=O)O[C@H](c3ccccc3)[C@H](c3ccccc3)N2[C@@H]1c1ccc(OCCO)cc1)C(=O)OC,-0.0688
6,CC(C)N1C(=O)c2ccccc2[C@](C)(C(=O)O)[C@@H]1c1ccc(CO)cc1,0.125
7,C=CCC(OC(C)=O)[C@@H]1[C@@H](N(Cc2ccc(-c3ccccc3)cc2)C(=O)c2cccc3ccccc23)c2cc(OCCCO)ccc2N1C(=O)c1ccc2ccccc2n1 (some centres not stated),0.131
8,[N-]=[N+]=Nc1ccccc1[C@H]1OC(c2ccc(OCCCO)cc2)=N[C@@]1(Cc1ccccc1)C(=O)NCc1ccccc1,-3.99
9,COCCCNC(=O)[C@]1(CCS(=O)(=O)c2ccccc2)N=C(c2ccc(OCCCO)cc2)O[C@@H]1c1ccccc1,-0.0847
10,NC(=O)NCC#Cc1ccc2c(c1)[C@]1(C(=O)N2)[C@H](c2ccc(OCCO)cc2)N2[C@H](c3ccccc3)[C@H](c3ccccc3)OC(=O)[C@H]2[C@@H]1C(=O)N1CCCCCCC1,-0.507
11,O=C1C[C@@](C(=O)O)(c2ccc([N+](=O)[O-])cc2)[C@@H](c2ccc(CO)cc2)N1CC12CC3CC(CC(C3)C1)C2,-0.474
12,O=C1C[C@@](C(=O)NCc2ccccc2)(c2ccc([N+](=O)[O-])cc2)[C@@H](c2ccc(CO)cc2I)N1C1CCCCC1,0.787
13,COc1cccc(C[C@H]2C[C@@H](CO[Si](C(C)C)(C(C)C)C(C)C)N3C(=O)[C@]4(C(C)=O)O[C@]23[C@H]2C(=O)N(C)C(=O)[C@H]24)c1,-2.81
14,COCC(=C=CC[C@@H](O)c1ccccc1OCCO)C[C@@H](O)COCc1ccccc1,0.935
15,COC(=O)C(CC#Cc1ccc2c(c1)[C@]1(C(=O)N2)[C@H](C(=O)N2CCc3cc(OC)c(OC)cc3C2)[C@H]2C(=O)O[C@H](c3ccccc3)[C@H](c3ccccc3)N2[C@@H]1c1ccc(O)cc1)C(=O)OC,-0.14
16,CN1C(=O)C2C=CC(C(O)COCc3ccccc3)N(Nc3ccccc3)C2C1=O (configuration not stated),0.182
17,Cc1ccccc1C(O)C1C=CC2C(=O)N(Cc3ccccc3)C(=O)C2N1n1cnnc1 (configuration not stated),-0.408
